In article PMC5540273 (PLoS ONE, 2017):

Columns and labels:
Details in all cases: concentration: 1 μM, replicates: in singlicate; n = 1
DCAMKL2 = test system: T1, DCAMKL2
T1 construct: gene DCLK2

DCAMKL3 = test system: T2, DCAMKL3
T2 construct: gene DCLK3

DDR1 = test system: DDR1
DDR2 = test system: DDR2
DLK = test system: T3, DLK
T3 construct: gene MAP3K12

DMPK2 = test system: T4, DMPK2
T4 construct: gene CDC42BPG

DMPK = test system: DMPK
DRAK1 = test system: T5, DRAK1
T5 construct: gene STK17A

DRAK2 = test system: T6, DRAK2
T6 construct: gene STK17B

DYRK1A = test system: DYRK1A
DYRK1B = test system: DYRK1B
DYRK2 = test system: DYRK2
EGFR = test system: EGFR
EIF2AK1 = test system: EIF2AK1
EPHA1 = test system: EPHA1
EPHA2 = test system: EPHA2
EPHA3 = test system: EPHA3
EPHA4 = test system: EPHA4
EPHA5 = test system: EPHA5
EPHA6 = test system: EPHA6
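Note: KINOMEscan kinase panel screen.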

Row | Structure (SMILES) | %Inh (DCAMKL2) [%] | %Inh (DCAMKL3) [%] | %Inh (DDR1) [%] | %Inh (DDR2) [%] | %Inh (DLK) [%] | %Inh (DMPK2) [%] | %Inh (DMPK) [%] | %Inh (DRAK1) [%] | %Inh (DRAK2) [%] | %Inh (DYRK1A) [%] | %Inh (DYRK1B) [%] | %Inh (DYRK2) [%] | %Inh (EGFR) [%] | %Inh (EIF2AK1) [%] | %Inh (EPHA1) [%] | %Inh (EPHA2) [%] | %Inh (EPHA3) [%] | %Inh (EPHA4) [%] | %Inh (EPHA5) [%] | %Inh (EPHA6) [%]
1 | Nc1ncc(-c2ccc3nccc(-c4ccncc4)c3c2)cc1S(=O)(=O)N1CCCCC1 [GSK1693850] | 0 | 0 | 2 | 12 | 42 | 15 | 0 | 0 | 5 | 8 | 2 | 22 | 1 | 0 | 0 | 21 | 22 | 3 | 0 | 0
2 | COc1cc(Nc2ccnc3cc(-c4ccncc4)ccc23)cc(OC)c1OC.Cl [GW494610] | 0 | 0 | 57 | 81 | 47 | 46 | 0 | 0 | 0 | 12 | 0 | 4 | 58 | 0 | 96.9 | 83 | 48 | 48 | 37 | 0
3 | COc1cccc(-c2nc(-c3ccccc3)[nH]c2-c2ccncc2)c1 [SB-610250] | 22 | 14 | 78 | 49 | 16 | 68 | 0 | 0 | 0 | 22 | 20 | 2 | 12 | 5 | 18 | 0 | 0 | 17 | 0 | 9
4 | Cc1ccc(NC(=O)c2ccc(Cl)c(Cl)c2)cc1-c1ccc(C(=O)Nc2ccncc2)cc1 [GSK1398460] | 10 | 17 | 100 | 69 | 0 | 0 | 0 | 0 | 3 | 14 | 6 | 7 | 32 | 7 | 13 | 14 | 1 | 32 | 12 | 18
5 | Cc1cccc(Nc2nc(NCCN)ncc2C(N)=O)c1 [GSK1292139] | 0 | 0 | 0 | 20 | 62 | 60 | 14 | 58 | 68 | 2 | 27 | 33 | 15 | 0 | 14 | 0 | 64 | 0 | 0 | 0
6 | COC(=O)Nc1nc2cc(Oc3ccc(NC(=O)Nc4cccc(SC)c4)cc3)ccc2[nH]1.Cl [GW697999] | 6 | 29 | 100 | 98.7 | 32 | 0 | 0 | 8 | 0 | 12 | 0 | 7 | 29 | 0 | 59 | 88 | 15 | 64 | 26 | 92.6
7 | CC(C)(C)c1ccc(C(=O)Nc2cn3cc(-n4ccnc4)ccc3n2)cc1 | 0 | 0 | 0 | 2 | 0 | 4 | 0 | 20 | 35 | 91.4 | 94.8 | 67 | 9 | 0 | 0 | 0 | 16 | 0 | 0 | 12
8 | O=C(Nc1n[nH]c2nc(-c3cccc(O)c3)ccc12)C1CC1 [SB-711805] | 0 | 49 | 0 | 20 | 0 | 0 | 0 | 24 | 12 | 76 | 86 | 79 | 5 | 0 | 13 | 0 | 19 | 0 | 0 | 15
9 | CSc1ccc(NC2=C(c3ccc(Cl)cc3)C(=O)NC2=O)cc1 [SB-317658] | 2 | 12 | 0 | 5 | 0 | 10 | 8 | 12 | 0 | 1 | 17 | 22 | 6 | 0 | 32 | 0 | 0 | 28 | 31 | 26
